Source: PubChem (several laboratories)
Lmaj promast – Leishmania major promastigote growth inhibition, primary screen | 9% of 200,000 active | Leishmania major promastigotes, resazurin fluorescence viability | inhibition, % at 10 µM | AID 1063, 2008; in the data active = inhibition above about 50%;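 note: promastigotes grown with compound for 44 hours at 28 °C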
ROMK primary – ROMK potassium channel modulators, primary screen, cell-based, thallium flux, MLSMR library | ATP-sensitive inward rectifier potassium channel 1 (Homo sapiens), P48048 | AID 1918, 2009 | B-score at 10 µM | Tet-inducible ROMK, thallium flux fluorescence; actives lie on both sides | 2% of 130,000 active;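 active = signal ratio slope over the read window, or its plate-corrected B-score, at least 3 SD from the plate mean, either direction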;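 note: B-score of the F/F0 ratio slope over 7 to 12 s after thallium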
Target sequence (P48048 whole entry, looked up): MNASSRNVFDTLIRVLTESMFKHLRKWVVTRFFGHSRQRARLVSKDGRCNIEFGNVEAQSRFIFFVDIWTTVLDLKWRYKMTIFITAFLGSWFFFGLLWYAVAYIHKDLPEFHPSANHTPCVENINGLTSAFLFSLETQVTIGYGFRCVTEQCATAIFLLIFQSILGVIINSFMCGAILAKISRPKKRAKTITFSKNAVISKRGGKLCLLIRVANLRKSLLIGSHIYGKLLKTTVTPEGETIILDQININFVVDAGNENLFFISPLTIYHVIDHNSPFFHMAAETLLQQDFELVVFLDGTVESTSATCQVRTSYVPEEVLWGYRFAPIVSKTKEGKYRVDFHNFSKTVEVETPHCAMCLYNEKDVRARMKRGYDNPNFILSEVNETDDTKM
WT yeast gro inh – growth inhibition of WT strain, primary screen, mitochondrial fusion inhibitor project, WT and mutant strains, chemical genetic; mitochondrial fusion phenotypic screen; inhibition, % at 10 µM; 2.1% of 190,000 active; AID 1362, 2008; in the data active = inhibition above about 58%; tested in S. cerevisiae
Cl transport mod – KCC2 cotransporter modulators, thallium flux, primary screen, cell-based, HEK293 KCC2, FluoZin-2 fluorescence, MLSMR; Solute carrier family 12 member 5 (Homo sapiens), Q9H2X9; KCC2 cells, thallium flux FluoZin-2 fluorescence; B-score of Tl+ flux slope (higher = more flux/activation; lower = inhibition) at 10 µM; 2.2% of 190,000 active;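 active = thallium flux slope and its plate-corrected score both differing from the plate sample mean at a set confidence after two filtering rounds, in either direction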;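 note: slope of fluorescence scaled to starting intensity during 10 to 20 s after thallium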
Insulin prom inh – inhibitors of insulin promoter-driven GFP, primary screen, imaging, TRM-6 cells (human fetal islet line), eGFP reporter, cell count | reporter expression induced with tamoxifen | inhibition, % at 2 µM | 0.9% of 130,000 active | AID 1273, 2008;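 active = inhibition above the mean plus 3 SD, with well images judged a real hit on visual review, cut at about 60% in these data, passing the limit was not always enough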
Insulin prom up – insulin promoter activators in MIN6 cells, imaging, high-content screening, mouse beta cells. MIN6 insulin promoter-GFP reporter; hits give high values. z-score at 5 µM. 0.3% of 190,000 active;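 active = z-score above 3 at 5 µM with at least 500 cells counted in the well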
Active calls of the source: *; u = inconclusive; x = no result given. Shown are actives, neighbours in structure and some others; about 12% of the full set was active somewhere.

SMILES | Lmaj promast | ROMK primary | WT yeast gro inh | Cl transport mod | Insulin prom inh | Insulin prom up
CN1Cc2ccccc2CC1CNCc1c(C(=O)N2CCCC2)nc2ccccn12 (stereo not drawn) | -4 | 0.8 | -9 | x | x | -1.1
Cc1cc(C)nc(N2CCC(C(=O)N3CCN(c4cc(Cl)ccc4C)CC3)CC2)n1 | 0 | x | 72* | 0.7 | 0 | -0.62
O=C(c1ccc(Cn2ccc([N+](=O)[O-])n2)cc1)N1CCN(Cc2ccccc2)CC1 | x | x | x | -0.43 | x | 0.5
Cc1[nH]c2ccc(F)cc2c1CCN(Cc1cccnc1)C(=S)Nc1ccc(F)cc1 | 100* | 0.078 | 5 | -0.34 | -56 | -0.1
CCOc1ccc(/C=C2\SC(=S)N(C)C2=O)cc1OC | x | x | x | 0.22 | x | 0.37
Cc1nn(-c2nc3ccccc3[nH]2)c(=O)c2ccccc12 | 18 | 0.65 | 91* | -0.2 | 53 | 0.65
CCOc1ccc(N2C(=O)/C(=C\c3ccccc3OC)S(=O)(=O)C2c2cccc([N+](=O)[O-])c2)cc1 (stereo not drawn) | 50* | x | -3 | 0.47 | -7 | -0.11
CCCc1nc(SCc2cccnc2)c2c(=O)n(C)c(=O)n(C)c2n1 | 84* | x | 9 | -1.6 | x | -0.58
Cc1ccccc1NC(=O)CSc1ccc(-c2ccco2)nn1 | -1 | -0.11 | -6 | -1.4 | x | -0.29
CCCN=C1N/C(=C\c2ccco2)C(=O)N1c1ccccc1 | -17 | 0.0013 | -2 | 0.12 | -3 | -0.68
Cc1ccc(NC(=O)/C(C#N)=C/c2ccccc2C(F)(F)F)cc1 | 6 | -0.88 | 8 | 0.72 | -315 | 0.35
C=CCn1c(SCC(=O)NCc2ccc3c(c2)OCO3)nnc1C1CCCCC1 | -5 | -0.16 | 7 | 0.0087 | -15 | -2.1
COc1ccc(C(=O)CSc2nnc(CN3CCCCC3)n2-c2ccc(F)cc2)cc1OC | 90* | x | 9 | 0.024 | 44 | -0.34
CC1=CC(C)(C)N2C(=O)C3(C(C#N)=C(N)Oc4cc(O)ccc43)c3cccc1c32 (stereo not drawn) | 56* | x | -12 | -0.51 | -33 | 0.24
Cc1ccc(NC(=S)Nc2cccc3cnccc23)c(C)c1 | 19 | 0.26 | 69* | 0.12 | 13 | -0.19
Cc1ccc(C(=O)N/C(=C\c2ccc(C(C)C)cc2)C(=O)NCCCN2CCOCC2)cc1 | 67* | x | 4 | -1.6 | -31 | 0.56
CNc1nc(-c2ccc(OC)cc2)c(-c2ccc(OC)cc2)s1 | 14 | -0.007 | 68* | 0.88 | x | -0.91
COc1ccc(S(=O)(=O)NC(CC(=O)NCCc2ccc(OC)c(OC)c2)c2ccco2)cc1 (stereo not drawn) | -1 | x | 9 | -0.091 | -75 | -0.09
COc1ccc(C2C(C#N)=C(N)N(c3ccccc3)C3=C2C(=O)CCC3)cc1Cn1cc([N+](=O)[O-])cn1 (stereo not drawn) | 99* | -0.65 | -9 | 0.023 | x | -0.96
CC(=O)N(CCC(Cc1ccccc1)c1ccc2c(c1)OCO2)Cc1ccccc1F (stereo not drawn) | 9 | x | 78* | x | 29 | -1.8
COc1cccc(-n2c(SCC(=O)N3c4ccccc4CC3C)nnc2-c2ccco2)c1 (stereo not drawn) | 53* | -1.4 | -14 | -2.1 | -5 | 1.3
C#CCOc1ccc(Cl)cc1/C=N/O | -1 | 0.72 | 31 | x | 25 | 0.98
COc1cccc(-c2cc3nc(-c4ccccc4)cc(N4CCC5(CC4)OCCO5)n3n2)c1 | 63* | x | 36 | 0.11 | -34 | x
CC(=O)NCCn1c(SCc2ccc(C)cc2)nc2ccccc2c1=O | 7 | x | 65* | -0.069 | -40 | 0.56
Cc1c(C(O)CN2CCN(Cc3ccc4c(c3)OCO4)CC2)c2ccccc2n1C (stereo not drawn) | 100* | x | 17 | 0.39 | 6 | -0.18
SMILES | Lmaj promast | ROMK primary | WT yeast gro inh | Cl transport mod | Insulin prom inh | Insulin prom up
c1ccc(-c2nnc(-c3ccccn3)nc2NC2CCCCC2)cc1 | 100* | x | 63* | -1.3 | -364 | u
C1CCN(c2nc(N3CCCC3)nc(N3CCNCC3)n2)C1 | 100* | x | -20 | -0.18 | x | x
CCOC(=O)c1sc(N/N=C/c2cccc(C)c2)nc1C | -3 | x | -12 | x | -46 | -0.83
COCc1ccc(CN2CCCC(CCC(=O)NCc3ccc(C)o3)C2)o1 (stereo not drawn) | 1 | 0.87 | 0 | -0.4 | x | 0.51
CCOC(=O)N1CCN(c2cc(N3CCN(CC)CC3)c(F)cc2[N+](=O)[O-])CC1C (stereo not drawn) | 100* | x | 15 | x | 30 | -1.6
O=S(=O)(c1ccc2c(c1)OCCO2)N1CCN(Cc2ccc3c(c2)OCO3)CC1 | 73* | -1.8 | 20 | -0.00041 | -11 | -0.06
C(=N\n1cnnc1)/c1ccc(-c2ccccc2)cc1 | -5 | x | 31 | -0.27 | x | -0.51
COc1cc(/C=C/C(=O)c2ccc(C)cc2)ccc1OCC#N | 98* | -1.1 | -2 | -0.93 | 7 | 1.4
COc1cc(OC)c(OC)cc1C#N | -9 | 1.1 | 1 | 1.1 | x | 0.19
CCc1cc2c(=O)[nH]c(-c3ccccn3)nc2s1 | 99* | 0.38 | 47 | 1.9 | -7 | -2.4
C=CCN(CC=C)C(=S)NC(=O)/C=C/c1ccc(C)cc1 | -9 | -0.16 | -9 | 15* | 8 | 0.24
COc1ccc(C2=NN(S(=O)(=O)c3ccccc3)C(c3ccccc3)C2)cc1 (stereo not drawn) | x | x | x | -1.6 | x | -0.87
Cc1oc2c(c1C(=O)NCc1cccnc1)C(=O)c1ccccc1C2=O | 100* | x | 88* | 0.55 | x | -2.2
Cc1ccc(C)c(OCCCN2CCCC2)c1 | 98* | x | 0 | -0.94 | -93 | -0.53
CCC(Oc1ccccc1)C(=O)Nc1nc2ccccc2[nH]1 (stereo not drawn) | 100* | x | -8 | -2.2 | -10 | -0.37
COc1cc(C(=O)OC(C)CN2CCN(C)CC2)cc(OC)c1OC (stereo not drawn) | 2 | 0.032 | -25 | x | x | 0
COC(=O)c1c(/N=C/NOCc2ccc(Cl)cc2)sc2c1CCN(c1ncc(C(F)(F)F)cc1Cl)C2 | 10 | 0.15 | -11 | x | 33 | 1.2
Cc1cc(C(=O)CSc2nc3ccccc3[nH]2)c(C)n1C | 6 | x | 3 | 0.59 | 41 | -0.24
Oc1c(Cl)cc(Cl)cc1/C=N/Nc1ncc(Br)cn1 | 96* | 0.094 | 0 | 0.13 | -100 | -2.4
Cc1onc(-c2ccccc2Cl)c1C(=O)OCC(=O)c1c(N)n(C)c(=O)n(C)c1=O | 41 | 1.2 | -10 | -2.6 | x | -0.68
COc1ccc(N(C)C(=O)c2cc3c(Cl)nc4ccccc4c3s2)cc1 | 14 | x | 50 | -0.46 | x | -0.25
Clc1ccccc1-c1ccc(/C=N/n2cnnc2)o1 | 42 | x | 34 | -1.4 | x | 0.27
Cc1ccc2nsnc2c1S(=O)(=O)NCCc1c(C)[nH]c2ccc(F)cc12 | 98* | -0.89 | -49 | 0.37 | x | x
COc1ccc(N2CCN(C(=O)CSc3nnc4c(C)cc5ccccc5n34)CC2)cc1 | 37 | -0.002 | -7 | 0.12 | -13 | -0.38
CCCCN(CCCC)S(=O)(=O)c1ccc(NC(=O)c2cccs2)cc1 | 94* | 0.86 | -3 | 0.67 | 49 | -0.63
